A selection: hits, their analogues and other compounds. The true share with any hit is near 3.4%.
MEKK3 PB1 HTS: modulators (inhibitors or enhancers) of MEK5 binding to human MEKK3 PB1 domain; bead-based flow cytometry, Alexa488-MEK5 binding to MEKK3; actives lie on both sides; 0 = blocked by unlabeled MEK5, 100 = vehicle; actives 1.4% (n = 290,000); binding response (% of control), % at 10 µM; AID 1529;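 active means binding response more than 3 SD above or below the average of its plate-row segment, actives on both sides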;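 further: Alexa488 bead fluorescence after subtracting the streptavidin-only scavenger bead signal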
Target sequence (Q99759 whole entry, looked up, the tested form may be a part): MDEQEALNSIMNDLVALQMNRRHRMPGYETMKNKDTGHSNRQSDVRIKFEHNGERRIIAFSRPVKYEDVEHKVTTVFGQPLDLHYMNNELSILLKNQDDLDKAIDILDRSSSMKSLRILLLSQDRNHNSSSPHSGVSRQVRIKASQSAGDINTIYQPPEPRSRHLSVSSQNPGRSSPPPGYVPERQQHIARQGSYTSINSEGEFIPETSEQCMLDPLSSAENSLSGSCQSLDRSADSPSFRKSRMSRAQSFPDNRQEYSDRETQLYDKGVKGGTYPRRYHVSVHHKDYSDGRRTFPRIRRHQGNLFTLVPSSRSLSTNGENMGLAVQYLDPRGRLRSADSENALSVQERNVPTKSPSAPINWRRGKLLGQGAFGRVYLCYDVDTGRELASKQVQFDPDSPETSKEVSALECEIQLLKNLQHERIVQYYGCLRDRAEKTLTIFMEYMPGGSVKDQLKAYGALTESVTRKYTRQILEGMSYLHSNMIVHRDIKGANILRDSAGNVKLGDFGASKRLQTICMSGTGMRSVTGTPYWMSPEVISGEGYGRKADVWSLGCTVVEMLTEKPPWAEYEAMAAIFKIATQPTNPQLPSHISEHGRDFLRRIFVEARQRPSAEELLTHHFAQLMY
TMEM16A inh: mouse TMEM16A channel inhibition, primary screen | actives 1.2% (n = 310,000) | normalized B-score (activity score, 25-100; higher = stronger inhibition) at 10 µM | Q8BHY3 | HEK293 TMEM16A/YFP iodide influx fluorescence, ionomycin;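 active means ratio plate-corrected score three or more library SD toward inhibition, starting fluorescence score within five deviations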;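 further: score derived from kinetic fluorescence span divided by baseline fluorescence per well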
NTR1 agonist: agonists of human neurotensin receptor NTR1. NTR1-U2OS beta-arrestin-GFP spot imaging, agonist mode. activation, % at 20 µM. actives 0.17% (n = 330,000);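 active means activation at or above 40% of the spot to cytoplasm intensity ratio, with at least 20 cells analyzed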
MEKK2 mut-MEK5: signal of MEK5 binding to mutant human MEKK2 PB1 domain | bead flow cytometry, Alexa488-MEK5 binding to MEKK2 mutant | percent response, % at 10 µM | actives 0.35% (n = 290,000) | AID 1530; in the data active means percent response above about 24%, passing the limit was not always enough
MEKK2wt PB1 HTS: raises or lowers MEK5 binding to wildtype human MEKK2 PB1 domain | bead flow cytometry, Alexa488-MEK5 binding to MEKK2 WT; actives lie on both sides | binding response (% of control), % at 10 µM | Q9Y2U5 | AID 1531 | actives 1.1% (n = 290,000); in the data active means binding response below about 67% or above about 130%
TMEM16A act: activators or potentiators of mouse TMEM16A chloride channel; Q8BHY3; HEK293 TMEM16A/YFP-H148Q/I152L, iodide quench fluorescence; stronger effect = lower value; B-score at 10 µM; actives 0.3% (n = 340,000); AID 623877;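 active means fluorescence-ratio B-score plate-corrected deviation score at least 3 library SD below zero, with starting fluorescence score within 5 deviations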;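 further: channel opened by trigger with iodide after compound preincubation; score built on the fluorescence ratio of max minus min over baseline; more negative score means more quench and so TMEM16A activation or potentiation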
MEKK2wt confirm: raises or lowers MEK5 binding to wildtype human MEKK2, retest; shares compounds with MEKK3 PB1 HTS; bead flow cytometry, Alexa488-MEK5 binding to MEKK2 WT; actives lie on both sides; binding response (% of control), % at 10 µM; actives 2.4% (n = 5,900); in the data active means binding response below about 16% or above about 210%; inactive means in between
MEKK2mut-MEK5: signal of MEK5 binding to mutant human MEKK2, retest; shares compounds with MEKK3 PB1 HTS; bead flow cytometry, Alexa488-MEK5 binding to MEKK2 mutant; percent response, % at 10 µM; actives 2% (n = 5,900); AID 1893; in the data active means percent response mostly above about 71%, no sharp cut-off; inactive means mostly below about 38%;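 further: higher means compound restores mutant binding toward wildtype level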
MEKK3 confirm: MEKK3-MEK5 PB1 inhibition, single concentration confirmation | binding response (% of control), % at 10 µM | shares compounds with MEKK3 PB1 HTS | actives 1.8% (n = 5,900) | bead flow cytometry, Alexa488-MEK5 binding to MEKK3; stronger effect = lower value;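 active means binding response below 72% of control, or above a set upper limit, though filed actives all read lower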
Of the large screens only hits and unclear results are named; the others gave an inactive call (follow-up assays come after a bar, where shown); [ ] = another dose, or the depositor's remark.

CCOC(=O)C1CCN(C(=O)CCc2ccc(S(=O)(=O)NC(C)C)cc2)CC1	none
Cc1cc(C)c(OCC(=O)Nc2ccccc2N2CCCCC2)c(C)c1	none (no result: MEKK3 PB1 HTS, MEKK2 mut-MEK5, MEKK2wt PB1 HTS)
CC1(C)NC(=O)N(CC(O)CN(c2ccccc2)S(=O)(=O)c2ccc([N+](=O)[O-])cc2)C1=O (centres undefined)	none
COc1ccc(Nc2nc(-c3cccc([N+](=O)[O-])c3)nc3ccccc23)cc1	MEKK2wt PB1 HTS 141 | MEKK2wt confirm inactive | MEKK2mut-MEK5 inactive | MEKK3 confirm inactive
COc1ccc(/C=C\c2onc(C)c2S(=O)(=O)N2CCC(C(=O)NCc3ccco3)CC2)cc1	MEKK3 PB1 HTS 130 | MEKK2wt confirm inactive | MEKK2mut-MEK5 inactive | MEKK3 confirm inactive
CNC(=S)Nc1ccc(OC)c(OC)c1	MEKK3 PB1 HTS 2.0[inhibitor], MEKK2wt PB1 HTS 3.0[inhibitor] | MEKK2wt confirm inactive | MEKK2mut-MEK5 inactive | MEKK3 confirm inactive
Cc1[nH]c2ccccc2c(=O)c1C(=O)/C=C/c1ccccc1	none
CSc1ccc(-c2sc(Nc3ccccc3)n[n+]2-c2ccc(F)cc2)cc1	MEKK2 mut-MEK5 28, MEKK2wt PB1 HTS 139 | MEKK2wt confirm inactive | MEKK2mut-MEK5 inactive | MEKK3 confirm inactive
Cc1ccc2c(CC(=O)OCc3csc(C)n3)coc2c1	MEKK3 PB1 HTS 3.0[inhibitor], MEKK2wt PB1 HTS 3.0[inhibitor] | MEKK2wt confirm inactive | MEKK2mut-MEK5 inactive | MEKK3 confirm inactive
CCOC(=O)C1CCN(C(=O)CCc2ccc(S(=O)(=O)NCC(C)C)cc2)CC1	MEKK2 mut-MEK5 26 | MEKK2wt confirm inactive | MEKK2mut-MEK5 inactive | MEKK3 confirm inactive
O=C(CCSCc1ccccc1Cl)NC1CCCC1	MEKK3 PB1 HTS 2.0[inhibitor], MEKK2wt PB1 HTS 2.0[inhibitor] | MEKK2wt confirm inactive | MEKK2mut-MEK5 inactive | MEKK3 confirm inactive
Cc1ccc(/C=N/Nc2cc(C)nc(NCc3ccccc3)n2)cc1	MEKK2 mut-MEK5 63, MEKK2wt PB1 HTS 199 | MEKK2wt confirm inactive | MEKK2mut-MEK5 inactive | MEKK3 confirm inactive
CC(C)(c1ccccc1)c1ccc(OCC(O)CNC2CCN(Cc3ccccc3)CC2)cc1 (centres undefined)	TMEM16A inh 100, MEKK2 mut-MEK5 62, MEKK2wt PB1 HTS 252 | MEKK2wt confirm inactive | MEKK2mut-MEK5 inactive | MEKK3 confirm inactive
COc1ccc(/C=N/NC(=O)CCn2cnc(-c3ccccc3)c2-c2ccccc2)cc1OC	MEKK3 PB1 HTS 64.0[inhibitor] | MEKK2wt confirm inactive | MEKK2mut-MEK5 inactive | MEKK3 confirm inactive
COc1ccc(NC(=O)[C@H](C)NC(=O)C2CCN(S(=O)(=O)c3ccc(OC)cc3)CC2)cc1	none
Cc1nnc2c3ccccc3c(Cl)nn12	none
CN(C(=O)COC(=O)c1nc(Cl)c(Cl)c(Cl)c1Cl)C1CCS(=O)(=O)C1 (centres undefined)	none (no result: TMEM16A inh, NTR1 agonist)
CCOC(=O)[C@H]1[C@H]2COc3ccc(C)cc3[C@@H]2N2C(=O)c3cc(F)c(F)cc3NC(=O)[C@@]12C	none (no result: MEKK3 PB1 HTS, MEKK2 mut-MEK5, MEKK2wt PB1 HTS)
CC(=O)NCCNc1ccc([N+](=O)[O-])cn1	none
Cc1ccc(C)c(N(CC(=O)NCc2ccc3c(c2)OCO3)C(=O)CCC(=O)Nc2ccccn2)c1	MEKK3 PB1 HTS 82.0[inhibitor] | MEKK2wt confirm inactive | MEKK2mut-MEK5 inactive | MEKK3 confirm inactive
CCOC(=O)C1=C(COC(=O)c2ncc(Cl)c(Cl)c2Cl)NC(=O)NC1C (centres undefined)	none (no result: MEKK3 PB1 HTS, MEKK2 mut-MEK5, MEKK2wt PB1 HTS)
CCc1ccc(C(=O)CSc2nc3ccccc3c(=O)[nH]2)cc1	none
